Screening data from PubChem.
Shown are actives, neighbours in structure and some others; about 4.7% of the full set was active somewhere.
EBV LMP1 NFkB = EBV LMP1-driven NF-kappaB luciferase reporter inhibitors, primary screen, cell-based, luminescence, single point; LMP1-induced NF-kappaB luciferase reporter cells; inhibition, % at 12.5 µM; actives 0.69% (n = 350,000); AID 504558, 2011; in the data active = inhibition above about 41%;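 also: 0% = neutral control wells and 100% = reference inhibitor control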
TWEAK-Fn14 inh = inhibitors of TWEAK-Fn14 signaling, primary screen, luciferase reporter cells, uHTS; TWEAK-stimulated Fn14 reporter cells, luciferase luminescence, 8 h; inhibition, % at 10 µM; actives 2% (n = 360,000); AID 1159606, 2016; in the data active = inhibition above about 50%
HSP90 inh = HSP90 inhibitors, primary screen, cell lysate, luminescence; Heat shock protein HSP 90 (rabbit reticulocyte lysate; luciferase refolding); Rabbit reticulocyte lysate, luciferase refolding luminescence, 3 h; inhibition, % at 5.6 µM; actives 0.91% (n = 290,000);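 active = inhibition above the screen-wide mean plus 3 SD, computed separately per campaign, cut at about 16% in these data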;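 also: 0% = DMSO wells and 100% = 60 µM geldanamycin wells; inhibitors lower the luminescence because luciferase stays unfolded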
TROY signal inh = inhibitors of TROY-driven NF-kB signaling, primary screen, Q293 LMP1-TROYcd cells, NF-kB luciferase, uHTS; inhibition, % at 10 µM; Q293 LMP1-TROYcd NF-kB luciferase reporter, 4 h; actives 0.98% (n = 360,000);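 active = compounds whose plate-normalised and pattern-corrected inhibition of the luciferase reporter signal at the single screening dose is 50% or more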
HSF1 inh = HSF1 inhibitors in luciferase reporter cells, primary screen, cell-based, NIH3T3, luminescence | NIH3T3-HGL HSE-luciferase, MG132-induced, luminescence 8 h; active compounds read low | actives 0.77% (n = 300,000) | activity change, negative = inhibition, % at 7.5 µM (by protocol);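 active = more than half of replicate wells show activity change below -50%, luminescence cut by over half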;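 also: luciferase reports HSF-1 transcriptional activity via heat shock element; 0% = median of DMSO wells and -100% = zero luminescence signal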
HSF-1 act = HSF-1 activators, primary screen, NIH3T3-HGL cells, MG132 stress, luminescence, single point. activation, % at 9 µM. actives 1.7% (n = 300,000). AID 504408, 2011. NIH3T3-HGL HSF-1 luciferase reporter, 8 h; 100% = twice DMSO control signal;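 active = mean replicate activation of at least 50% with a set share of replicates each reaching 50%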;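 also: 0% = median of the neutral control wells and 100% = twice that signal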
The depositor's hits bear a star; ? = inconclusive; . = not tested or not shown.

SMILES	EBV LMP1 NFkB	TWEAK-Fn14 inh	HSP90 inh	TROY signal inh	HSF1 inh	HSF-1 act
O=C(NCCc1ccccc1)C1CCCN1C(=O)NCc1ccccc1 (stereo not given)	0	-3	-1	2	-1	-1
Cc1cc(C)c(NC(=O)c2cc(S(=O)(=O)N3CCOCC3)ccc2F)c(C)c1	-6	4	-3	13	2	7
Cc1ccccc1C(=O)NC(=S)Nc1ccccc1[N+](=O)[O-]	-3	-15	-4	-20	10	58*
N#C/C(=N/Nc1ccc(OC(F)(F)F)cc1)C(N)=S	34	80*	-1	49	0	-6
COc1ccc(/C=C/c2cc(O)cc(OC3OC(CO)C(O)C(O)C3O)c2)cc1 (stereo not given)	1	-9	.	-17	.	.
CCN1C(=O)c2cccc3c(S(=O)(=O)N(C(=O)c4ccncc4)c4ccc(OC)cc4)ccc1c23	7	31	0	31	16	?
O=C(COC(=O)CCc1c[nH]c2ccccc12)NCc1ccc(Cl)cc1	46*	-22	-5	2	-16	-4
Cc1ccc(N2C(=O)N(CC(=O)NC(N)=O)C(=O)C2C)cc1 (stereo not given)	2	-4	6	-10	-69*	-75
COc1cccc(NC(=O)N2CCc3nc(NCc4cccc(Oc5ccccc5)c4)ncc3C2)c1	.	54*	.	18	.	.
O=C(NCc1ccccn1)c1cccc([N+](=O)[O-])c1	1	0	0	-1	18	62*
CC(=O)C1C(=O)c2c(cccc2[N+](=O)[O-])C1=Nc1ccc(S(N)(=O)=O)cc1 (stereo not given)	0	-8	-2	12	-91*	-92
CC(C)Oc1ccc(C(=O)O)cc1	7	-16	3	2	-89*	-91
COc1ccc(-n2c(=S)[nH]c3cc(C(=O)Nc4ccc(F)cc4)ccc3c2=O)c(OC)c1	6	44	0	12	68	87*
O=[N+]([O-])c1ccc(/C=N/NC(=S)Nc2ccccc2F)o1	-3	-3	6	-45	0	20
Nc1cc(=O)[nH]c(SCCSc2cc(Cl)ccc2Cl)n1	51*	-21	-3	-12	1	3
C[C@@H]1CN([C@H](C)CO)C(=O)c2c(c3ccccc3n2C)-c2ccccc2CO[C@H]1CN(C)C(=O)CCC(F)(F)F	1	26	.	3	.	.
CC(C)c1ccc(C2C3=C(CC(C)(C)CC3=O)NC3=C2C(=O)c2ccccc23)cc1 (stereo not given)	-10	61*	0	36	11	33
CC(C)C1C(=O)N(Cc2cn(Cc3ccco3)nn2)CCS(=O)(=O)N1Cc1ccc(-c2ccc(Cl)c(Cl)c2)cc1 (stereo not given)	-11	20	.	10	.	.
CC(C)CNC(=O)c1nn(Cc2ccccc2)c(=O)c2ccccc12	2	-7	1	-4	5	-10
O=C(CN1CC(=O)Oc2ccccc21)OCC(=O)c1cccc(Br)c1	-12	-11	2	9	31	53*
O=C(Cn1cnc2c(nnn2Cc2ccccc2)c1=O)N1CCN(c2ccccc2)CC1	83*	10	2	3	-7	-13
COC1(OC)C(/C=C/c2ccc(Cl)cc2)C(C#N)(C#N)C1(OC)OC (stereo not given)	-14	77*	6	13	80	99*
Cc1cc(NC(=O)c2ccno2)no1	5	5	0	15	2	25
Cc1cc(Cl)ccc1OC(C)C(=O)N1CCCN(C(=O)C(C)Oc2ccc(Cl)cc2C)CC1 (stereo not given)	-3	63*	-5	39	18	36
COc1ccc(Nc2oc(COc3ccccc3F)nc2C#N)cc1	23	57*	2	-31	10	21
SMILES	EBV LMP1 NFkB	TWEAK-Fn14 inh	HSP90 inh	TROY signal inh	HSF1 inh	HSF-1 act
COc1ccc(C(=O)Nc2cccc(NC(C)=O)c2)cc1	.	-5	.	-40	.	.
CCOc1cc(/C=C2/C(=O)ON=C2C)ccc1OCc1ccc(F)cc1	0	0	-1	-12	22	63*
Cc1cc(C)c(S(=O)(=O)N2CCN(C(=O)c3ccc(-n4nc(C)c(Cl)c4C)cc3)CC2)c(C)c1	6	16	.	24	.	.
CCn1c(CNC(=O)C2CCCCC2)cc2cc(C)ccc21	3	54*	1	14	-1	-11
CCc1nc2ccc(C(=O)N(C)CCN(C)C)cn2c1N(CC)C(=O)NCCc1ccccc1	.	-1	.	-4	.	.
Cc1nc2nc(C)n(CCN3CCOCC3)c(=O)c2c(-c2cccc([N+](=O)[O-])c2)c1C(=O)CCCCCCCCCCN1CCC(c2ccccc2)(c2ccccc2)CC1	1	96*	.	49	.	.
O=C(Nc1ccc(N2CCN(C(=O)c3ccc(Cl)cc3)CC2)cc1)c1cc2ccccc2o1	30	90*	8	69*	23	23
COc1cc2sc(NC(=O)c3ccco3)nc2cc1Cl	-23	-15	2	-72	12	26
S=C(Nc1ccc(Cl)c(Cl)c1)NC1CCCCC1	2	63*	0	19	9	30
Cc1cccc(OCC(=O)NCCNC(=O)c2ccco2)c1	-13	25	-2	-14	-4	5
C[C@@H]1CN([C@@H](C)CO)S(=O)(=O)c2ccc(Br)cc2O[C@H]1CN(C)C(=O)C1CCOCC1	-4	-4	.	-8	.	.
CC1(C(=O)NS(=O)(=O)c2ccccc2OC(F)(F)F)CCN1C(=O)c1ccccc1 (stereo not given)	.	7	.	4	.	.
Cc1cc(NCCNC2=CC(=O)CCC2)nc2ccccc12	2	73*	-1	6	2	12
Cc1c(C(=O)NCc2ccc3c(c2)OCCO3)sc(=O)n1Cc1ccccc1F	.	-11	.	22	.	.
COc1cccc(NC(=O)N2CCc3nc(Nc4cc(Cl)cc(Cl)c4)ncc3C2)c1	.	13	.	0	.	.
COc1ccc(CN(CCCn2cnc3c(OC)ncnc32)CCCn2cnc3c(OC)ncnc32)cc1	-3	-16	.	-9	.	.
Fc1cccc(Cc2c(-c3ccco3)nc3c(Cl)cc(C(F)(F)F)cn23)c1	.	15	.	12	.	.
Cc1cc(C)n2c(NC3CCCCC3)c(-c3cccnc3)nc2n1	.	3	.	-5	.	.
O=C1c2cc([N+](=O)[O-])cc3cc([N+](=O)[O-])cc(c23)C(=O)N1c1ccccn1	-34	64*	-5	-28	92	124*
Cc1ccc2[nH]c(=O)c(CN(Cc3cccs3)Cc3nnnn3Cc3ccccc3)cc2c1	-13	1	-2	-2	24	71*
CC(/C=N\N1CCN(c2ccc(Cl)cc2)CC1)=C\c1ccccc1	4	-6	-2	62*	-20	-8
S=C(Nc1ccccc1)N1CCCCC1	-5	-8	-1	-24	3	11
O=C(NC12CC3CC(CC(C3)C1)C2)N1CCN(c2nc(-c3ccccc3)cs2)CC1	26	71*	1	.	1	-11
CN(Cc1ccccc1)c1nccn2ccnc12	.	2	.	8	.	.
CN(C)CCNc1ncnc2c1ncn2[C@H]1CN(Cc2ccncc2)C[C@@H](CO)O1	.	-14	.	-9	.	.
